# In the supplement of paper PMC8728848:
# The full list was thinned out, with the strongest signals kept by preference.
# B1: PLU (Photorhabdus luminiscence) (protein)
# chain: HHHHHHENLYFQSSIVFASIDPRSNPLQTSSQNYVDIPGLKLDVSKYSNSPCLTALITLNIPTPYASGNNFPGGNFAIVTDQGEQLAYGGFTYSSKIPENSGRMPFTLVARYSLASNVSTIKAQWSNIRGSTVHIDSYASISAVIQCNQLV
# How the values were obtained:
# Experiment in all cases: glycan array binding signal (z-score within array); higher = stronger binding
# Conditions in all cases: glycan notation: IUPAC condensed, linker removed
# [1] = target: Fuc(a1-2)Gal(b1-3)GalNAc(b1-3)Gal(a1-4)Gal(b1-4)Glc
# Method in brief: (§1)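 Columns mapping to the same glycan were averaged after glycan names were converted to IUPAC-condensed notation. The data come from 3228 arrays in the Consortium for Functional Glycomics database, limited to those with an available protein sequence. Binding is reported as a within-array Z-score averaged across arrays of one protein sequence and across linkers.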
# [2] = target: Fuc(a1-2)Gal(b1-3)[Fuc(a1-4)]GlcNAc
# Method in brief: as §1
# [3] = target: Fuc(a1-2)Gal(b1-4)[Fuc(a1-3)]GlcNAc
# Method in brief: as §1
# [4] = target: Fuc(a1-2)Gal(b1-4)[Fuc(a1-3)]GlcNAc(b1-2)Man(a1-3)[Fuc(a1-2)Gal(b1-4)[Fuc(a1-3)]GlcNAc(b1-2)Man(a1-6)]Man(b1-4)GlcNAc(b1-4)[Fuc(a1-6)]GlcNAc
# Method in brief: as §1
# [5] = target: Fuc(a1-2)Gal(b1-4)[Fuc(a1-3)]GlcNAc(b1-3)Gal(b1-4)[Fuc(a1-3)]GlcNAc
# Method in brief: as §1
# [6] = target: Fuc(a1-2)Gal(b1-4)[Fuc(a1-3)]GlcNAc(b1-3)Gal(b1-4)[Fuc(a1-3)]GlcNAc(b1-3)Gal(b1-4)[Fuc(a1-3)]GlcNAc
# Method in brief: as §1
# [7] = target: Fuc(a1-2)[Gal(a1-3)]Gal(b1-3)GlcNAc
# Method in brief: as §1
# [8] = target: Fuc(a1-2)[Gal(a1-3)]Gal(b1-4)Glc
# Method in brief: as §1
# [9] = target: Fuc(a1-2)[Gal(a1-3)]Gal(b1-4)GlcNAc
# Method in brief: as §1
# [10] = target: Fuc(a1-2)[Gal(a1-3)]Gal(b1-4)GlcNAc(b1-2)Man(a1-3)[Fuc(a1-2)[Gal(a1-3)]Gal(b1-4)GlcNAc(b1-2)Man(a1-6)]Man(b1-4)GlcNAc(b1-4)GlcNAc
# Method in brief: as §1
# [11] = target: Fuc(a1-2)[Gal(a1-3)]Gal(b1-4)[Fuc(a1-3)]GlcNAc
# Method in brief: as §1
# [12] = target: Fuc(a1-2)[GalNAc(a1-3)]Gal(b1-3)GalNAc(b1-3)Gal(a1-4)Gal(b1-4)Glc
# Method in brief: as §1
# [13] = target: Fuc(a1-2)[GalNAc(a1-3)]Gal(b1-4)GlcNAc(b1-2)Man
# Method in brief: as §1
# [14] = target: Fuc(a1-2)[GalNAc(a1-3)]Gal(b1-4)GlcNAc(b1-3)Gal(b1-4)GlcNAc
# Method in brief: as §1
# [15] = target: Fuc(a1-4)GlcNAc
# Method in brief: as §1
# [16] = target: Fuc(b1-3)GlcNAc
# Method in brief: as §1
# [17] = target: Gal(a1-3)Gal(b1-3)GlcNAc(b1-6)GalNAc
# Method in brief: as §1
# [18] = target: Gal(a1-3)Gal(b1-4)Glc
# Method in brief: as §1
# [19] = target: Gal(a1-3)Gal(b1-4)GlcNAc
# Method in brief: as §1
# [20] = target: Gal(a1-3)Gal(b1-4)[Fuc(a1-3)]GlcNAc
# Method in brief: as §1
# [21] = target: Gal(a1-4)Gal(b1-4)GlcNAc(b1-2)Man(a1-3)[Gal(a1-4)Gal(b1-4)GlcNAc(b1-2)Man(a1-6)]Man(b1-4)GlcNAc(b1-4)GlcNAc
# Method in brief: as §1
# [22] = target: Gal(b1-3)[Neu5Ac(b2-6)]GalNAc
# Method in brief: as §1
# [23] = target: Gal(b1-4)Gal
# Method in brief: as §1
# [24] = target: Gal(b1-4)GlcNAc(b1-2)Man(a1-3)Man(b1-4)GlcNAc(b1-4)GlcNAc
# Method in brief: as §1
# [25] = target: Gal(b1-4)GlcNAc(b1-3)Gal(b1-4)GlcNAc(b1-3)Gal(b1-4)GlcNAc(b1-3)Gal(b1-4)GlcNAc(b1-3)Gal(b1-4)GlcNAc(b1-2)Man(a1-3)[Gal(b1-4)GlcNAc(b1-3)Gal(b1-4)GlcNAc(b1-3)Gal(b1-4)GlcNAc(b1-3)Gal(b1-4)GlcNAc(b1-3)Gal(b1-4)GlcNAc(b1-2)Man(a1-6)]Man(b1-4)GlcNAc(b1-4)[Fuc(a1-6)]GlcNAc
# Method in brief: as §1
# [26] = target: Gal(b1-4)GlcNAc(b1-3)[GlcNAc(b1-6)]Gal(b1-4)GlcNAc
# Method in brief: as §1
# [27] = target: Gal(b1-4)GlcNAc(b1-6)GalNAc
# Method in brief: as §1
# [28] = target: GalNAc(b1-3)Gal
# Method in brief: as §1
# [29] = target: GalNAc(b1-6)GalNAc
# Method in brief: as §1
# [30] = target: Glc(a1-6)Glc(a1-6)Glc
# Method in brief: as §1
# [31] = target: GlcNAc(a1-4)Gal(b1-4)GalNAc
# Method in brief: as §1
# [32] = target: GlcNAc(b1-3)Gal(b1-4)GlcNAc(b1-2)Man(a1-3)[GlcNAc(b1-3)Gal(b1-4)GlcNAc(b1-2)Man(a1-6)]Man(b1-4)GlcNAc(b1-4)GlcNAc
# Method in brief: as §1
# [33] = target: GlcNAc(b1-4)Gal(b1-4)GlcNAc
# Method in brief: as §1
# [34] = target: GlcNAc(b1-4)GlcNAc(b1-4)GlcNAc
# Method in brief: as §1
# [35] = target: Kdn(a2-3)Gal(b1-4)GlcNAc
# Method in brief: as §1
# [36] = target: Man(a1-3)[Man(a1-6)]Man(a1-6)[Man(a1-3)]Man
# Method in brief: as §1
# [37] = target: Neu5Ac(a2-3)Gal(b1-3)GalNAc(b1-3)Gal(a1-4)Gal(b1-4)Glc
# Method in brief: as §1
# [38] = target: Neu5Ac(a2-3)Gal(b1-3)GlcNAc6S
# Method in brief: as §1
# [39] = target: Neu5Ac(a2-3)Gal(b1-3)[Neu5Ac(a2-6)]GalNAc
# Method in brief: as §1
# [40] = target: Neu5Ac(a2-3)Gal(b1-4)GlcNAc(b1-2)Man(a1-3)[GlcNAc(b1-4)][Neu5Ac(a2-3)Gal(b1-4)GlcNAc(b1-2)Man(a1-6)]Man(b1-4)GlcNAc(b1-4)GlcNAc
# Method in brief: as §1
# [41] = target: Neu5Ac(a2-3)Gal(b1-4)GlcNAc(b1-3)Gal(b1-4)GlcNAc
# Method in brief: as §1
# [42] = target: Neu5Ac(a2-3)Gal(b1-4)GlcNAc(b1-6)[Gal(b1-3)]GalNAc
# Method in brief: as §1
# [43] = target: Neu5Ac(a2-3)Gal(b1-4)GlcNAc(b1-6)[Neu5Ac(a2-3)Gal(b1-3)]GalNAc
# Method in brief: as §1
# [44] = target: Neu5Ac(a2-3)[GalNAc(b1-4)]Gal(b1-4)Glc
# Method in brief: as §1
# [45] = target: Neu5Ac(a2-3)[Neu5Ac(a2-6)]GalNAc
# Method in brief: as §1
# [46] = target: Neu5Ac(a2-6)Gal(b1-4)GlcNAc(b1-2)[Neu5Ac(a2-6)Gal(b1-4)GlcNAc(b1-4)]Man(a1-3)[GlcNAc(b1-4)][Neu5Ac(a2-6)Gal(b1-4)GlcNAc(b1-4)Man(a1-6)]Man(b1-4)GlcNAc(b1-4)GlcNAc
# Method in brief: as §1
# [47] = target: Neu5Ac(a2-6)Gal(b1-4)GlcNAc(b1-6)GalNAc
# Method in brief: as §1
# [48] = target: Neu5Gc(a2-8)Neu5Ac(a2-3)Gal(b1-4)GlcNAc
# Method in brief: as §1
binder,measurement,setting,value
B1,glycan array binding signal (z-score),[1],-0.183
same,glycan array binding signal (z-score),[2],5.25
same,glycan array binding signal (z-score),[3],3.55
same,glycan array binding signal (z-score),[4],0.621
same,glycan array binding signal (z-score),[5],3.58
same,glycan array binding signal (z-score),[6],5.21
same,glycan array binding signal (z-score),[7],4.43
same,glycan array binding signal (z-score),[8],3.43
same,glycan array binding signal (z-score),[9],3.83
same,glycan array binding signal (z-score),[10],3.78
same,glycan array binding signal (z-score),[11],5.59
same,glycan array binding signal (z-score),[12],-0.33
same,glycan array binding signal (z-score),[13],3.66
same,glycan array binding signal (z-score),[14],11.7
same,glycan array binding signal (z-score),[15],0.546
same,glycan array binding signal (z-score),[16],-0.329
same,glycan array binding signal (z-score),[17],-0.253
same,glycan array binding signal (z-score),[18],-0.284
same,glycan array binding signal (z-score),[19],-0.298
same,glycan array binding signal (z-score),[20],-0.21
same,glycan array binding signal (z-score),[21],-0.137
same,glycan array binding signal (z-score),[22],-0.298
same,glycan array binding signal (z-score),[23],-0.25
same,glycan array binding signal (z-score),[24],-0.227
same,glycan array binding signal (z-score),[25],-0.211
same,glycan array binding signal (z-score),[26],-0.329
same,glycan array binding signal (z-score),[27],-0.243
same,glycan array binding signal (z-score),[28],-0.24
same,glycan array binding signal (z-score),[29],-0.216
same,glycan array binding signal (z-score),[30],-0.299
same,glycan array binding signal (z-score),[31],-0.301
same,glycan array binding signal (z-score),[32],-0.212
same,glycan array binding signal (z-score),[33],-0.134
same,glycan array binding signal (z-score),[34],-0.336
same,glycan array binding signal (z-score),[35],-0.224
same,glycan array binding signal (z-score),[36],-0.093
same,glycan array binding signal (z-score),[37],-0.254
same,glycan array binding signal (z-score),[38],-0.277
same,glycan array binding signal (z-score),[39],-0.203
same,glycan array binding signal (z-score),[40],-0.251
same,glycan array binding signal (z-score),[41],-0.256
same,glycan array binding signal (z-score),[42],-0.144
same,glycan array binding signal (z-score),[43],-0.34
same,glycan array binding signal (z-score),[44],-0.324
same,glycan array binding signal (z-score),[45],-0.281
same,glycan array binding signal (z-score),[46],-0.267
same,glycan array binding signal (z-score),[47],-0.292
same,glycan array binding signal (z-score),[48],-0.285
